Laboratory results as given in PubChem BioAssay (NCI).
About 79,000 compounds went through this panel and 15% of them were active in at least one assay; those are over-represented in the sample as a whole. The source made the active and inactive calls. No stated cut-off is given here; in the data, active means growth inhibition above about 70%; inactive means the rest.

Columns and labels:
[1] = NCI Yeast Anticancer Drug Screen. Data for the rad52 strain (AID 147);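 further: 0% = growth of vehicle-treated control cultures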; details: S. cerevisiae rad52 mutant growth inhibition, active compounds read high
Procedure, shortened: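 Compounds are applied to a genetically defined yeast strain lacking normal DNA damage repair, and inhibition of growth is expressed relative to cultures given vehicle only.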

[2] = NCI Yeast Anticancer Drug Screen. Data for the wt1 strain (AID 149);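 further: 0% = growth of vehicle-treated wt1 cultures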; details: S. cerevisiae wt1 strain (SPY 50644) growth inhibition, active compounds read high
Procedure, shortened: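 Using yeast strain wt1, compound-induced growth inhibition was determined against vehicle-treated cultures.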

[3] = NCI Yeast Anticancer Drug Screen. Data for the rad50EPP+ strain (AID 151);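 further: 0% = growth of vehicle-treated control cultures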; details: S. cerevisiae rad50 mutant strain, active compounds read high
Procedure, shortened: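 Compounds were applied to the rad50EPP+ yeast strain, which bears a defined DNA repair alteration, and growth inhibition was determined relative to vehicle-treated cultures.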

[4] = NCI Yeast Anticancer Drug Screen. Data for the mgt1 strain (AID 153); details: S. cerevisiae mgt1 mutant growth inhibition, active compounds read high
Procedure, shortened: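 Strain: mgt1 yeast, one of a set carrying defined DNA damage repair or cell cycle control alterations. Compound-treated growth compared with vehicle.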

[5] = NCI Yeast Anticancer Drug Screen. Data for the rad50 strain (AID 155);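 further: 0% = growth of vehicle-only cultures of the same strain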; details: S. cerevisiae rad50 strain growth inhibition, active compounds read high
Procedure, shortened: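 Relative growth inhibition (compound vs vehicle) was measured in yeast with a defined repair-gene alteration.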

[6] = NCI Yeast Anticancer Drug Screen. Data for the mec2-1 strain (AID 157); details: S. cerevisiae mec2-1 strain, active compounds read high
Procedure, shortened: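 Strain: mec2-1 (DNA repair/cell cycle alteration). Compound exposure, then growth measured; inhibition expressed relative to vehicle.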

[7] = NCI Yeast Anticancer Drug Screen. Data for the rad14 strain (AID 159);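 further: 0% = growth of vehicle-treated control cultures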; details: S. cerevisiae rad14 strain growth inhibition, active compounds read high
Procedure, shortened: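 Screen for anticancer potential: a yeast strain altered in DNA damage repair is grown with compound, and reduced growth is quantified against vehicle controls.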

[8] = NCI Yeast Anticancer Drug Screen. Data for the sgs1 mgt1 strain (AID 161);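 further: 0% = growth of cultures given vehicle only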; details: S. cerevisiae sgs1 mgt1 strain, active compounds read high
Procedure, shortened: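 Mutant yeast exposed to compound; growth scored against vehicle-only wells.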

[9] = NCI Yeast Anticancer Drug Screen. Data for the CLN2oe strain (AID 163);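 further: 0% = growth of vehicle-only control cultures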; details: S. cerevisiae CLN2oe strain, active compounds read high
Procedure, shortened: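 Growth of a genetically modified yeast strain is measured after compound exposure and compared with cultures given vehicle alone.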

[10] = NCI Yeast Anticancer Drug Screen. Data for the cln2 rad14 strain (AID 165);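 further: 0% = growth equal to vehicle treated cultures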; details: S. cerevisiae cln2 rad14 strain, active compounds read high
Procedure, shortened: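 Compounds are applied to the cln2 rad14 yeast strain, and growth is then compared with that of vehicle-treated cultures to give inhibition.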

[11] = NCI Yeast Anticancer Drug Screen. Data for the wt2 strain (AID 169);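 further: 0% = growth of vehicle-treated yeast cultures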; details: S. cerevisiae wt2 strain growth inhibition, active compounds read high
Procedure, shortened: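 This strain belongs to a panel of yeast strains with defined genetic alterations in DNA damage repair or cell cycle control. Compounds are applied, and growth inhibition is measured against vehicle-treated cultures.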

[12] = NCI Yeast Anticancer Drug Screen. Data for the mlh1 strain (AID 171);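 further: 0% = growth of vehicle-treated control cultures of the same strain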; details: S. cerevisiae mlh1 strain growth inhibition, active compounds read high
Procedure, shortened: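 Growth of the mutant yeast strain after compound exposure, expressed as inhibition relative to vehicle-only controls.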

[13] = NCI Yeast Anticancer Drug Screen. Data for the sgs1 strain (AID 173);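 further: 0% = growth of vehicle-only control cultures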; details: S. cerevisiae sgs1 mutant, active compounds read high
Procedure, shortened: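 Growth of a yeast strain bearing a defined genetic alteration is measured after compound treatment. Inhibition is expressed relative to vehicle-only controls.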

[14] = NCI Yeast Anticancer Drug Screen. Data for the mlh1 rad18 strain (AID 175); details: S. cerevisiae mlh1 rad18 strain growth inhibition, active compounds read high
Procedure, shortened: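 Read-out is yeast growth inhibition, calculated against vehicle-only controls. The compound was applied to a strain engineered with DNA damage repair alterations.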

[15] = NCI Yeast Anticancer Drug Screen. Data for the rad18 strain (AID 177); details: S. cerevisiae rad18 mutant growth inhibition, active compounds read high
Procedure, shortened: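 Growth of the mutant yeast strain after compound exposure, normalised to vehicle-only cultures.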

[16] = at 5.0 µM (retest, dose inferred, filed as 0.5)
[17] = at 50.0 µM (retest, dose inferred, filed as 5.0)

Measured: growth inhibition

CN1c2ccc(Cl)cc2C(=O)NC1c1ccc([N+](=O)[O-])s1 (stereo not given)
inactive: [1]; at 1.2 µM 27% | [1]; at 3.7 µM 30% | [1]; at 11.0 µM 65% | [2]; at 1.2 µM 5% | [2]; at 3.7 µM 1% | [2]; at 11.0 µM 17% | [3]; at 1.2 µM 0% | [3]; at 3.7 µM -4% | [3]; at 11.0 µM 18% | [3]; at 33.0 µM 61% | [3]; at 100.0 µM 67% | [4]; at 1.2 µM -5% | [4]; at 3.7 µM 8% | [4]; at 11.0 µM 23% | [5]; at 1.2 µM 20% | [5]; at 3.7 µM 39% | [5]; [16] 9% | [6]; at 1.2 µM -7% | [6]; at 3.7 µM -52% | [6]; [16] 19% | [6]; at 11.0 µM 14% | [7]; at 1.2 µM -8% | [7]; at 3.7 µM -3% | [8]; [16] -10% | [9]; at 1.2 µM 4% | [9]; at 3.7 µM -2% | [9]; at 11.0 µM -3% | [10]; [16] 37% | [11]; at 1.2 µM 7% | [11]; at 3.7 µM 4% | [11]; at 11.0 µM 42% | [12]; at 1.2 µM 13% | [12]; at 3.7 µM 14% | [12]; at 11.0 µM 51% | [13]; at 1.2 µM -4% | [13]; at 3.7 µM 13% | [13]; at 11.0 µM 58% | [14]; [16] 2% | [15]; at 1.2 µM 3% | [15]; at 3.7 µM 25%
active: [1]; at 33.0 µM 97% | [1]; at 100.0 µM 97% | [2]; at 33.0 µM 92% | [2]; at 100.0 µM 96% | [4]; at 33.0 µM 97% | [4]; at 100.0 µM 96% | [5]; at 11.0 µM 72% | [5]; at 33.0 µM 97% | [5]; [17] 95% | [5]; at 50.0 µM 91.3% | [5]; at 100.0 µM 96% | [6]; at 33.0 µM 93% | [6]; [17] 95% | [6]; at 50.0 µM 93.2% | [6]; at 100.0 µM 96% | [7]; at 11.0 µM 71% | [7]; at 33.0 µM 96% | [7]; at 100.0 µM 97% | [8]; [17] 94% | [8]; at 50.0 µM 93.8% | [9]; at 33.0 µM 92% | [9]; at 100.0 µM 97% | [10]; [17] 96% | [10]; at 50.0 µM 91% | [11]; at 33.0 µM 97% | [11]; at 100.0 µM 97% | [12]; at 33.0 µM 96% | [12]; at 100.0 µM 97% | [13]; at 33.0 µM 95% | [13]; at 100.0 µM 96% | [14]; [17] 98% | [14]; at 50.0 µM 92.8% | [15]; at 11.0 µM 81% | [15]; at 33.0 µM 96% | [15]; at 100.0 µM 97%
